The text below walks through data of PubChem BioAssay (NCI).

Molecules are shown by their SMILES. The panel holds about 83,000 compounds, 20% with a hit somewhere; the sample as a whole holds those more often.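 Each cell line was grown in a 96-well plate and treated with one concentration of compound for 48 hours. Values below 10 were considered active.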 A number with no mark means an inactive call. Activity calls are given as the source filed them.

What all share (assay): NCI-60 one-dose screen, 48 h (100 = growth as untreated, 0 = no growth, -100 = all killed)
What all share (details): 10 µM unless noted

For test [1], the system named is HT29 colon.
The test system of test [2] is SNB-75 CNS.
The test system of test [3] is SNB-19 CNS.
For test [4], the system named is U251 CNS.
For test [5], the system named is PC-3 prostate.
Test [6] relates to SK-MEL-5 melanoma.
The test system of test [7] is UACC-62 melanoma.
In test [8] the test system is LOX IMVI melanoma.
Test [9] deals with SK-MEL-28 melanoma.
The test system of test [10] is SK-MEL-2 melanoma.
The test system of test [11] is EKVX NSCLC.
For test [12], the system named is SN12C renal.
In test [13] the test system is UO-31 renal.
For test [14], the system named is TK-10 renal.
The subject of test [15] is ACHN renal.
Test [16] has as its system CAKI-1 renal.
Test [17] has as its system A498 renal.
The test system of test [18] is CCRF-CEM leukemia.
Test [19] relates to MOLT-4 leukemia.

As for `O=C(N/N=C/[C@@H](O)[C@H](O)[C@H](O)CO)c1ccc(NC(=O)c2cccnc2)cc1`, the growth in [1] was 105%; in test [2] it was 90.3%; in test [3] it was 98.7%; in test [4], 101%; in test [5], 101%; in test [6], 106%. For the same compound, the growth in test [7] was 99.5%; in test [8], 101%; in [9], 103%; in test [10], 120%; in test [11], 100%; in test [12], 97.1%. Also, the growth is 82.9% in test [13]; 106% in test [14]; 101% in [15]; 96.1% in test [16]; 102% in test [17]; 98.5% in test [18]. In addition, the growth in test [19] was 113%.

For `Cc1nn(-c2ccccc2)c2c1N=c1s/c(=C\c3ccc(C(F)(F)F)cc3)c(=O)n1CN2`, the growth in [1] is 77.6%; in [2] it was 78%; in [3] it was 84.4%; in test [4] it was 73.6%; in test [5] it was 37.2%; in test [6] it was 31.1%. Moreover, the growth is 59.2% in [7]; 56.7% in test [8]; 87.2% in [9]; 59.3% in test [11]; 71.4% in [12]; 43.4% in test [13]. Besides, the growth in [14] was 80%; in test [15], 59.8%; in test [16] it was 59.9%; in test [17], 63.5%; in test [18], 38.3%; in test [19], 98.8%.

Turning to `COc1cc(/C=C/C(=O)/C=C/c2cc(OC)c3c(c2OC)OCO3)c(OC)c2c1OCO2`, the growth was 68.5% in test [1]; 33.4% in test [2]; 55.4% in test [3]; 11.5% in test [4]; 41% in [5]; 45.1% in [6]. For the same compound, the growth in test [7] was 25.5%; in test [8], 32.9%; in [10], 28.1%; in test [11], 87.7%; in test [12], 30.4%; in [13] it was 57.3%. In addition, the growth in test [14] was 12.9%; in test [15] it was 25.5%; in [16] it was 29.7%; in test [17], 43%; in [19] it was 18.7%.

As to `Cc1nc2ccccc2n1CC1C(=O)NC(=O)NC1=O`, the growth in test [1] is 107%; in [2] it was 94.1%; in test [3], 98.5%; in test [4] it was 99.4%; in [6], 100%; in test [7], 103%. Further, the growth in test [8] is 100%; in test [9] it was 108%; in [11] it was 106%; in [12] it was 104%; in test [13], 91.3%; in test [14], 107%. Besides, the growth in [15] was 109%; in test [16], 104%; in [17], -34.3% (active); in [18], 103%; in test [19], 98.1%.
